Mcl1 Noxa PPI: disrupts binding of human Mcl-1 to Noxa peptide; actives 1.5% (n = 220,000); AID 1022; inhibition, % at 21.7 µM; TR-FRET Mcl-1/Noxa peptide binding, 2 h;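 active = compounds that cut the protein-peptide binding signal by more than 50% relative to plate controls in a single-dose test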;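 also: His-tagged Mcl-1 with rhodamine Noxa BH3 peptide and terbium anti-His antibody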
Bim-Mcl-1: disrupts Bim peptide binding to human Mcl-1 | Q07820 | Bead-based flow cytometry, Bim peptide-Mcl-1 binding | inhibition, % at 10 µM | actives 0.1% (n = 190,000); in the data active = inhibition above about 40%
BCLXL inh: blocks human Bcl-xL binding to Bim BH3 peptide; actives 0.7% (n = 320,000); AID 2129; GST-Bcl-xL / FITC-Bim BH3 peptide fluorescence polarization; inhibition, % at 10.9 µM; Q07817;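 active = inhibition above the mean of all tested compounds plus 3 SD, cutoff set per campaign, cut at about 30% in these data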;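 also: inhibitors lower millipolarization by displacing the labeled peptide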
Target sequence (Q07817 whole entry, looked up): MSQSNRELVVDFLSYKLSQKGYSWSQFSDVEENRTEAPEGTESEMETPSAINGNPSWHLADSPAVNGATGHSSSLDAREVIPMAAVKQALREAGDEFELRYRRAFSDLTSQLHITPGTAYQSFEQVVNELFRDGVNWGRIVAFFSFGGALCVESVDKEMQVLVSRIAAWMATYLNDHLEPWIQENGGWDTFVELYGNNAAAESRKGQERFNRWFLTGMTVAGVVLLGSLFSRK
Mcl1 Bid PPI: Mcl-1/Bid interaction inhibition; Q07820; TR-FRET Mcl-1/Bid-Dy647 peptide binding, 1536-well; inhibition, % at 21.7 µM; actives 0.97% (n = 220,000); AID 1021;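 active = compounds that cut the binding signal by more than half at the single screening dose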;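 also: His-tagged Mcl-1 with europium anti-His antibody binding Bid BH3 peptide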
MCL1-BIM inh: MCL1-BIM-BH3 interaction inhibition (human) | actives 0.68% (n = 320,000) | Q07820 | GST-MCL1 / FITC-Bim-BH3 fluorescence polarization | inhibition, % at 10.9 µM;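 active = inhibition above the mean inhibition of all tested compounds plus 3 SD, set per campaign, cut at about 40% in these data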;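 also: higher means more loss of mP so more displacement of Bim peptide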
GLD-1 RNA inh: GLD-1-TGE RNA interaction inhibition (C. elegans). AID 2280. inhibition, % at 5.96 µM. actives 0.44% (n = 320,000). purified GLD-1 + fluorescein TGE RNA, fluorescence polarization. Q17339;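 active = percent inhibition above a per-plate cutoff, the plate mean of test compounds plus 3 SD, cut at about 30% in these data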
Hits are given with their value; i = inactive; nt = no result given. Most compounds without a hit are left out; they make up all but 2.3% or so of the library.

SMILES	Mcl1 Noxa PPI	Bim-Mcl-1	BCLXL inh	Mcl1 Bid PPI	MCL1-BIM inh	GLD-1 RNA inh
COc1cccc(-c2nn(C)c3sc(C(=O)NCc4ccc(C)o4)cc23)c1	59.8	i	i	i	i	i
CCCCn1c(SCC(=O)Nc2ccc(NC(C)=O)cc2)nc2ccccc2c1=O	nt	nt	i	nt	i	74
Cc1ccc(NC(=O)Cn2c(O)c(N=NC(=O)c3cc4ccccc4cc3O)c3ccccc32)cc1	99.1	i	i	80.2	i	i
Cc1ccc(S(=O)(=O)N2CCN(C3CCC(c4ccccc4)CC3)CC2)cc1 (stereo unspecified)	i	i	i	i	i	i
O=C(OCc1nc2ccsc2c(=O)[nH]1)c1cc(Br)c(Br)s1	nt	nt	i	nt	i	i
CC(C)CCN(Cc1ccco1)S(=O)(=O)c1ccc(-c2ccc(=O)[nH]n2)s1	nt	nt	i	nt	i	i
Cc1cc(C)cc(NC(=O)COC(=O)c2ccc(CN3CCCC3=O)cc2)c1	nt	nt	i	nt	i	i
C=CCNC(=O)/C(C#N)=C/c1cn(-c2ccccc2)nc1-c1ccc(OC)c([N+](=O)[O-])c1	i	i	i	58	i	i
Cc1cc(C)cc(-n2c(C)cc(/C=N\NC(=O)COc3cccc4cccnc34)c2C)c1	i	i	i	i	i	i
Cc1cccc(/N=C/c2sc3ccccc3c2O)n1	82	nt	i	i	i	i
CCN(CC)C(=O)CC(c1ccc(F)cc1)c1ccc(OC(C)C)cc1 (stereo unspecified)	i	i	nt	i	nt	nt
NC(=O)c1nsc(C(=O)N(CC(=O)NC2CCCC2)c2cccc(C(F)(F)F)c2)c1N	nt	nt	i	nt	i	i
CCC(O)CNC(=O)CCc1nnc(C2(c3ccc(Cl)cc3)CCC2)o1 (stereo unspecified)	i	i	i	i	i	i
Cc1nc(CSc2nc3[nH]ncc3c(=O)n2-c2ccccc2)cs1	i	i	i	84	i	i
Cc1ccc(C(=O)N2CCN(c3ccc(NC(=O)c4cccs4)cc3)CC2)cc1	nt	nt	i	nt	i	i
CCOC(=O)C1=C(O)/C(=C/N(C)C)N=C1C	i	i	36	i	i	i
CCN1C(=O)N(S(=O)(=O)C(F)(F)F)[C@@H](c2ccccc2)C(C(=O)OC)=C1C	i	nt	i	i	i	i
O=C(COC(=O)c1ccccc1Br)Nc1ccccc1F	i	i	i	i	i	i
CC(C)(C)NC(=O)/C(=C/c1ccco1)c1ccccc1	nt	i	i	i	i	i
Oc1ccc2ccccc2c1C1Nc2cccc3cccc(c23)N1	51	i	i	i	i	i
CCOC(=O)N1CCC(NC(=O)c2cccc3c2C(=O)N(c2ccc(OC)cc2)C3)CC1	56	i	i	i	i	i
CC1CN(CCCCOc2ccc3ccccc3c2)CC(C)O1 (stereo unspecified)	i	i	i	i	i	i
CCOC(=O)C1=C(c2ccccc2)N=c2s/c(=C\c3cc(OC)c(OC)c(OC)c3)c(=O)n2C1c1cccs1 (stereo unspecified)	i	i	35	i	i	i
COc1ccc(S(=O)(=O)N(C)C[C@H]2Oc3c(NC(=O)c4ccncc4)cccc3C(=O)N([C@H](C)CO)C[C@@H]2C)cc1	nt	nt	nt	nt	nt	i
COc1cc(/C=N/NC(=O)c2ccccc2O)ccc1OCC(=O)Nc1ccccc1	nt	nt	i	nt	i	i
SMILES	Mcl1 Noxa PPI	Bim-Mcl-1	BCLXL inh	Mcl1 Bid PPI	MCL1-BIM inh	GLD-1 RNA inh
CCn1cc(C(=O)O)c(=O)c2cc(F)c(N/N=C/c3ccccc3[N+](=O)[O-])cc21	55	i	i	62	i	i
Cc1ccc(NC(=O)Nc2sc(=S)n(C)c2C)cc1	54	i	i	i	i	i
Nc1c(C(=O)OCC(=O)NCc2ccccc2)[nH]c(=O)[nH]c1=O	i	nt	i	i	i	i
O=C(O)Cc1sc(Nc2ccc(Cl)cc2)nc1-c1cccs1	73	i	nt	i	nt	nt
COC(=O)/C=C1\N/C(=N/c2nc(C)c3cc(OC)ccc3n2)NC1=O	nt	nt	48	nt	i	i
O=C1c2ccccc2S(=O)(=O)c2cc(N3CCC(C(=O)N4CCCCC4)CC3)ccc21	nt	nt	i	nt	i	i
C=CCSc1nc(C)c(CC(=O)OCC(C)C)c(=O)[nH]1	i	i	i	i	i	i
Cc1c(Cc2ccccc2)c(NCCN(C)C)n2c(nc3ccccc32)c1C#N	79	nt	i	i	i	i
CN1CCC(N(C)CC(=O)Nc2ccc3c(c2)OC(F)(F)O3)CC1	i	nt	i	59.8	i	i
COc1ccc(-n2cc(-c3ccccc3)[nH]c2=S)cc1	i	i	i	i	i	i

Screening results: PubChem BioAssay, several laboratories
